Shown are actives, neighbours in structure and some others; about 2.4% of the full set was active somewhere.
eIF4H inh – inhibitors of RNA binding by human eIF4H. 290,000 compounds, 0.94% hits. eIF4H fluorescence polarization binding assay. inhibition, % at 35 µM. Q15056;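 note: calls also rest on retests at 20 µM and on dose response follow-up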
MLLE-PAM2 inh – blocks PAM2 peptide binding to the PABP1 MLLE domain. GST-MLLE / FITC-PAM2 fluorescence polarization. AID 588489. P11940. inhibition, % at 20 µM. 360,000 compounds, 0.36% hits; in the data active = inhibition above about 35%, passing the limit was not always enough;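 note: plate controls were DMSO wells with GST-MLLE for no effect and wells lacking GST-MLLE protein for full effect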
HMGR II inh – blocks class II HMG-CoA reductase of Enterococcus faecalis; inhibition, % at 10 µM; AID 1066; 190,000 compounds, 0.41% hits; purified E. faecalis HMGR, NADPH absorbance 340 nm kinetic;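 active = inhibition above a set limit, the median over all tested compounds plus 3 SD, cut at about 9.5% in these data; inconclusive = no clear call, values can overlap the other calls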;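 note: enzyme runs in reverse so mevalonate oxidation gives rising NADPH absorbance; 0% = complete reaction with DMSO and 100% = background rate lacking mevalonate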
PHOSPHO1 inh – inhibitors of human PHOSPHO1 phosphatase; Q8TCT1; recombinant PHOSPHO1, absorbance phosphatase assay; inhibition, % at 13.3 µM; 290,000 compounds, 1.1% hits; AID 1565; in the data active = inhibition above about 60%
Target sequence (Q8TCT1 whole entry, looked up): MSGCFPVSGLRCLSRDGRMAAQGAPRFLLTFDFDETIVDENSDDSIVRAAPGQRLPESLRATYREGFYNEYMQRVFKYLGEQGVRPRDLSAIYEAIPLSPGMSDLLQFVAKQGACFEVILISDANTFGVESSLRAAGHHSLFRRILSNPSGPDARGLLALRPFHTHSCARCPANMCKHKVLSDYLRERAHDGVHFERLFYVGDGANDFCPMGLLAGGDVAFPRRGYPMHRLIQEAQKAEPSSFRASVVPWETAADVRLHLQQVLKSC
PABP FP inh – PABP-poly(A) binding inhibition; P11940; PABP-poly(A) RNA binding, fluorescence polarization; calls only at 35 µM; 290,000 compounds, 1% hits;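 note: calls also rest on retests at 20 µM and on dose response follow-up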
* marks the source's active call; other numbers are inactive results; i = inactive; ? = inconclusive; . = no result given; + = active, no number. Unless noted, the rule behind the calls is not given here.

SMILES | eIF4H inh | MLLE-PAM2 inh | HMGR II inh | PHOSPHO1 inh | PABP FP inh
O=C(N/C(=C\c1ccco1)C(=O)N1CCCC1CO)c1ccccc1 (stereo not given) | 18.3 | 34.2* | . | 40.5 | i
CC(=O)N(C)c1nc(N)n(-c2ccccc2)n1 | 2.4 | -2.9 | 15.9* | -2.7 | i
C[n+]1ccccc1/C=C/c1ccccc1Cl | 78.8* | -94.1 | . | -75.0 | +
CCN(C(=O)C(C)Sc1nnc(-c2ccncc2)n1C)C1CCCCC1 (stereo not given) | . | 5.3 | . | . | .
O=C(CNC(=O)C12CC3CC(CC(C3)C1)C2)NC1=NCCS1 | -5.3 | 44.8* | -2.0 | -53.4 | i
N#Cc1c(/N=C/c2ccco2)sc2c1CCC2 | 11.8 | 9.4 | -9.2 | -18.5 | i
COP(=O)(OC)C(Nc1ccc(Cl)cc1)c1ccccc1 (stereo not given) | 2.2 | -9.5 | . | 14.9 | i
O=C(NC1CCCCC1)c1sc(=S)n2c1[nH]c(=O)c1ccccc12 | -3.2 | 33.1 | -0.8 | 75.6* | i
N#Cc1ccc(OCC(=O)N2CCN(c3ccc(C(F)(F)F)cn3)CC2)cc1 | . | -91.8 | . | . | .
CN1CCN(C(=O)CCN2C(=O)/C(=C\c3ccc(Cl)cc3Cl)SC2=S)CC1 | -4.4 | 31.1 | . | 83.6* | i
Cc1cccc(OCC(=O)NNC(=O)CCc2ccccc2)c1 | -4.9 | 6.3 | 52.5* | 40.8 | i
c1coc(Cn2c(SCc3nc4ccccc4[nH]3)nnc2-c2cnccn2)c1 | 25.2 | -59.9 | -7.0 | 90.1* | i
O=C(O)CCc1cc(I)c(Oc2ccc(O)c(I)c2)c(I)c1 | 65.1* | . | . | 4.0 | +
Nn1c(SCc2ccc(Br)cc2)nnc1-c1ccccn1 | 9.0 | -13.7 | 6.6 | 38.5 | i
CC(=O)C[C@H](O)CC(=O)[C@H]1OC(=O)CCCCCCCc2ccccc21 | . | 0.8 | . | . | .
Cn1c(COc2ccccc2)nnc1SCc1nc2ccccc2[nH]1 | 0.2 | -24.2 | 3.7 | 35.7 | i
CCc1nc(NCC2CC2)c2nnn(Cc3ccccc3)c2n1 | . | -4.4 | . | . | .
O=C(O)CSc1cc(NS(=O)(=O)c2ccc(Br)cc2)c2ccccc2c1O | 5.6 | 46.1* | . | -54.8 | i
Cc1cccc(C)c1NC1=NC(=S)N(c2ccccc2)C12CCOC(C)(C)C2 (stereo not given) | -3.5 | -116.4 | 1.6 | 6.8 | i
Cc1nc(NC(=O)C2CCCC2)sc1Cc1ccc2c(c1)OCO2 | -5.3 | -2.0 | 2.2 | 4.7 | i
CCOC(=O)c1c(C)[nH]c(C(=O)N/N=C\c2ccccc2O)c1C | 14.0 | 8.1 | -3.5 | 3.0 | +
c1c2c(cc3sc(N4CCOCC4)nc13)OCO2 | 0.4 | 32.3 | -7.0 | 93.4* | i
COc1ccc2c(c1)c(=O)oc1c(C)c(OCc3cc(C(=O)O)oc3C)ccc12 | 83.9 | 1.6 | -5.5 | 22.8 | +
COc1cc2ccc3c(CCN(C)C)cc(OC)c(OC)c3c2cc1OC | -6.9 | -54.4 | . | 3.3 | +
CCCCn1c(N)c(N(CCC(C)C)C(=O)c2ccc(N3CCCC3=O)cc2)c(=O)[nH]c1=O | . | -39.8 | . | . | .
SMILES | eIF4H inh | MLLE-PAM2 inh | HMGR II inh | PHOSPHO1 inh | PABP FP inh
CC(NC(N)=O)C(=O)Nc1ccc(Cl)c(S(=O)(=O)Nc2ccc(Br)cc2)c1 (stereo not given) | -4.4 | 4.8 | -3.7 | -17.0 | i
CC(=O)Nc1ccccc1OCC(=O)N(Cc1ccccc1)C(C)C | -14.0 | 12.7 | -2.9 | 8.2 | i
O=c1[nH]c2cc3c(cc2cc1CN(CCCO)Cc1nnnn1Cc1ccc(F)cc1)OCO3 | 4.1 | 45.9* | 3.6 | 6.0 | i
O=C(Oc1ccccc1N1C(=O)C2CCCCC2C1=O)c1ccccc1F (stereo not given) | + | 8.6 | 0.1 | -26.1 | i
O=C(O)CSc1c(-c2ccccc2)c2cc(Cl)ccc2[nH]c1=O | -3.1 | 0.5 | 1.3 | -11.4 | i
COC(=O)c1cc(S(=O)(=O)NCc2ccc3c(c2)OCO3)cn1C | . | 8.5 | . | 64.0* | .
O=C(CNc1cccc2ccccc12)N/N=C/c1ccc([N+](=O)[O-])o1 | 85.1* | 10.1 | 2.6 | -21.7 | +
O=C(NCCc1ccccn1)/C(=C/c1ccco1)NC(=O)c1ccccc1 | 15.9 | 15.6 | 5.0 | 5.7 | i
COc1ccc(C2/C(=C(/O)c3ccc(Br)cc3)C(=O)C(=O)N2C)cc1 (stereo not given) | 4.4 | -9.6 | . | 50.6 | i
Nc1ccc(C(=O)C(=O)c2ccccc2)cc1 | . | -15.8 | . | . | .
O=C(Nc1cccc(Oc2ccc(C(=O)O)c(C(=O)O)c2)c1)c1ccc(-c2ccccc2)cc1 | 66.1* | 3.3 | . | 28.5 | i
COc1ccccc1-n1c(-c2ccc(NS(C)(=O)=O)cc2)n[nH]c1=S | 1.5 | 0.7 | -0.4 | 87.9* | i
CCOc1ccc(N2CC(C(=O)Nc3nnc(C4CCCCC4)s3)CC2=O)cc1 (stereo not given) | 3.2 | -19.6 | . | 27.5 | i
COC(=O)C1=C(C)N(Cc2ccccc2)C(=NCc2ccc(OC)cc2)N[C@H]1c1ccccc1 | . | -117.4 | . | . | .
CCn1c(Cn2nnc(-c3ccccc3)n2)nnc1SCC(=O)Nc1ccc(N(C)C)cc1 | -0.7 | -69.6 | -2.8 | 78.4* | i
c1ccc2cc3[nH]c(CN4CCOCC4)nc3cc2c1 | 3.1 | 2.4 | 10.2* | -5.8 | i
CCn1c(-c2cc(-c3ccc(C)cc3)nc3ccccc23)n[nH]c1=S | -0.7 | -72.9 | -9.0 | -67.6 | i
COc1ccccc1-n1c(SCC(=O)N2CCCC2)nnc1-c1ccccc1 | -7.9 | 9.7 | . | 24.8 | i
Cc1cccc2cc(-c3nc4ccc(C(=O)O)cc4[nH]3)c(=O)oc12 | 64.9* | -8.0 | . | 46.3 | i
Cc1cccc(CCNC(=O)CNS(=O)(=O)c2ccc3nc(C)sc3c2)c1 | 3.0 | -3.5 | . | 32.9 | i
CC(=O)OCCCCCCCCCCC[N+]1(C)CCCCC1 | 3.2 | -129.2 | 0.6 | 1.2 | +
CCCCn1c(N)c(N(CCC(C)C)C(=O)c2cc(-c3ccco3)nc3ccccc23)c(=O)[nH]c1=O | 59.6* | 4.1 | . | -2.4 | +
COc1ccc(NC(=O)c2ccccc2N(Cc2ccccc2)S(C)(=O)=O)cc1OC | -3.4 | 8.9 | 10.2* | 5.7 | i
C=CCc1c(C)nc(-c2ccccc2)nc1N/N=C/c1ccccc1 | -3.6 | -14.8 | -3.7 | -6.0 | i
Cn1c(O)c(N=NC(=O)c2ccccc2O)c2ccccc21 | -5.4 | 4.7 | -0.3 | 24.8 | i
SMILES | eIF4H inh | MLLE-PAM2 inh | HMGR II inh | PHOSPHO1 inh | PABP FP inh
CCN1CCc2c(sc(NC(=O)c3ccc(S(=O)(=O)N(C)CC4CCCO4)cc3)c2C(N)=O)C1 (stereo not given) | -12.7 | -0.8 | . | 27.4 | i
CC(C)(C)C(=O)Nc1cc(C(F)(F)F)ccc1-n1ccnc1 | 9.8 | 2.2 | 12.8* | 35.9 | i
CCn1c(COc2ccccc2C)nnc1SCC(=O)N1CCN(c2ccccc2)CC1 | 0.6 | -74.4 | 0.4 | 18.0 | i
CCN(CC(=O)N1CCCC1)S(=O)(=O)c1ccccc1 | 71.8* | 2.3 | . | 18.7 | +
CCOC(=O)CNC(=O)CSc1nc2nc(C)c(Br)cc2[nH]1 | -3.7 | -90.8 | -6.2 | 73.8* | i
Cc1ccc(C(=O)/C=C/C(=O)c2ccc(C)cc2)cc1 | . | 0.8 | 0.6 | 27.7 | +
CCOc1ccc(NC(=S)NC(=O)c2c(Cl)c(C)nn2C)c([N+](=O)[O-])c1 | 2.5 | 40.4* | 2.2 | -13.9 | i

Screens (PubChem BioAssay)
